Assay outcomes as filed in PubChem.
In the library only some 1.5% were active in any assay of this set; here they are far more common.
IDE cell activ = activators of human insulin-degrading enzyme in cells; P14735; HEK cells, FAbeta-B cleavage, fluorescence polarization; 0% vehicle, 100% cell-free pure enzyme wells; activation, % at 5.96 µM; actives 0.073% (n = 340,000);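 active = activation above the mean of all tested compounds plus 3 SD, set per screening campaign, cut at about 17% in these data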
cardiac RTF act = cardiac RTF calcium sensitization; IANBD-labeled TnC RTF fluorescence at EC20 calcium; 0% EC20 calcium, 100% full calcium; activation, % at 7.2 µM; actives 0.24% (n = 340,000); AID 493008;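 active = activation above the mean over all tested compounds plus 3 SD, cut at about 30% in these data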;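 note: rise in fluorescence read as greater calcium sensitivity of cardiac thin filaments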
IDE inh = inhibitors of human insulin-degrading enzyme in cells | P14735 | HEK cells, FAbetaB cleavage, fluorescence polarization | inhibition, % at 5.59 µM | actives 0.41% (n = 320,000) | AID 434962;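 active = percent inhibition above the average of all tested compounds plus 3 SD, set per screening campaign, cut at about 16% in these data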;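 note: IDE supplied by intact live HEK cells; FP after avidin binding of uncleaved biotin substrate so inhibition keeps polarization high; 0% = DMSO wells and 100% = 60 µM reference IDE inhibitor Ii1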
TPT1 inhibitor = blocks Candida albicans tRNA 2'-phosphotransferase | recombinant caTPT1, FP RNA substrate dephosphorylation | inhibition, % at 5 µM | actives 0.81% (n = 300,000) | AID 1962;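 active = inhibition above the mean of all tested compounds plus 3 SD, set per screening campaign, cut at about 24% in these data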;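 note: plate controls were DMSO alone for no effect and ferristatin control at 100 nM for full effect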
CRFBP-R2 agonist = agonists of human CRF-binding protein/CRF-R2 receptor complex | HEK293 CRF-R2/CRF-BP, calcium dye fluorescence (FLIPR); percent of saturating CRF peptide response | AID 588473 | activation, % at 13.2 µM | actives 0.46% (n = 350,000);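 active = activation of at least 50%, plus an integration ratio under a set limit after plate pattern correction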;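 note: plate controls were neutral control wells without compound for no effect and CRF at EC100 for full effect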
RTF Ca sens inh = cardiac RTF calcium desensitization. P19429+P45379. IANBD-labeled cardiac RTF, Ca2+ fluorescence. inhibition, % at 7.15 µM. actives 0.12% (n = 340,000). AID 493244;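 active = inhibition above the mean inhibition of all tested compounds plus 3 SD, cut at about 17% in these data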;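 note: assay run at fixed EC70 calcium of 1.6 mM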
IDE cell inh cf = confirmation of human insulin-degrading enzyme inhibitors in cells; shares compounds with IDE inh; HEK cells, FAbetaB cleavage, fluorescence polarization; inhibition, % at 5.59 µM; actives 51% (n = 1,200); AID 435028;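 active = mean inhibition across triplicate wells above the cutoff set by the earlier primary insulin-degrading enzyme screen, cut at about 16% in these data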;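 note: 0% = DMSO wells and 100% = 60 µM reference IDE inhibitor Ii1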
HEK cytotox = counter-screen for IDE inhibitors: cytotoxicity in HEK cells; inhibition, % at 5.59 µM; actives 28% (n = 1,200); shares compounds with IDE inh; HEK293 cytotoxicity, ATP luminescence; in the data active = inhibition above about 22%;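 note: 0% = vehicle wells and 100% = reference cytotoxic drug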
* hit, by the source's call; i = inactive; nt = no result given.

SMILES	IDE cell activ	cardiac RTF act	IDE inh	TPT1 inhibitor	CRFBP-R2 agonist	RTF Ca sens inh	IDE cell inh cf	HEK cytotox
CCOc1ccc(NC(=O)COc2cccc3cccnc23)cc1S(=O)(=O)N1CCCC1	nt	nt	nt	nt	-0.5	nt	nt	nt
O=C(O)c1ccc2c(c1)C(=O)/C(=C/c1ccccc1)C2=O	0.1	-0.2	-1.0	-18.1	-1.4	-12.7	nt	nt
Cc1c(NC(=O)/C(C#N)=C/c2ccc(-c3cc(Cl)ccc3Cl)o2)c(=O)n(-c2ccccc2)n1C	-0.1	-6.5	-8.8	-0.5	1.4	-3.7	nt	nt
S=C(NCCCN1CCOCC1)N1CCN(c2nc(-c3ccccc3)cs2)CC1	-6.2	2.9	22.7*	0.8	-0.8	15.1	2.1	26.9*
COc1ccc(OC)c(NC(=O)COC(=O)c2ccc(S(=O)(=O)N3CCCCC3)cc2)c1	nt	nt	nt	nt	1.1	nt	nt	nt
CC1=C(C(N)=O)C(c2ccc(Br)cc2)n2nc(CCCO)nc2N1 (stereo not given)	3.1	-2.1	4.4	22.3	1.4	-3.1	nt	nt
Oc1cc(-n2cccn2)c(O)cc1-n1cccn1	-31.8	1.6	36.2*	0.4	0.2	-2.2	7.1	38.9*
O=c1[nH]c(-[n+]2ccccc2)c(/C=N/NC([S-])=Nc2ccccc2)s1	8.7	21.3	1.2	-52.6	13.7	-37.8	nt	nt
CCC1CCCN1Cn1cnc2c([nH]c3ccc(Cl)cc32)c1=O (stereo not given)	-3.3	-4.9	17.2*	-2.1	-3.4	2.7	1.0	20.6
Cc1noc(C)c1NC(=O)N(C)C[C@@H]1Oc2cc(Br)ccc2S(=O)(=O)N([C@H](C)CO)C[C@@H]1C	nt	nt	nt	nt	-0.4	nt	nt	nt
O=C(CSc1ccc(-c2cccnc2)nn1)N1CCCc2ccccc21	nt	nt	3.2	3.7	nt	nt	nt	nt
CC(=O)c1ccc(N2CCN(c3ccnc4cc(Cl)ccc34)CC2)cc1	-45.7	9.1	25.1*	-2.4	-1.3	3.7	18.2*	39.2*
CCOC(=O)c1c(C)[nH]c(C(=O)Cn2nnc(-c3ccccc3Cl)n2)c1C	-18.9	-3.5	18.8*	-3.7	4.3	-5.2	3.6	15.2
O=C(COc1ccc(S(=O)(=O)NCc2ccccc2)cc1Cl)NCC1CCCO1 (stereo not given)	7.4	-3.3	-3.4	-3.5	1.2	-6.0	nt	nt
Cc1ccc(S(=O)(=O)N2CCOCC2)cc1NC(=O)COC(=O)CNC(=O)c1ccc(Oc2ccccc2)cc1	-12.4	3.4	16.7*	-5.6	-1.7	4.0	6.0	12.6
COc1ccc(-c2csc(NC(=O)c3cc(C)oc3C)n2)cc1OC	-12.3	-2.3	16.5*	8.8	-0.9	-6.0	13.0	21.3
CC[n+]1c(/C=C/N(C)c2ccccc2)oc2ccc(Cl)cc21	-1.9	3.6	-1.8	6.2	1.8	-8.5	nt	nt
Cc1cc(-c2nc(C)c(C(=O)NN)s2)no1	-5.0	2.8	3.4	-0.9	-0.3	2.7	nt	nt
CC(=O)c1cccc(NC(=O)COC(=O)CCc2ccc(S(=O)(=O)N3CCOCC3)cc2)c1	4.1	0.1	-2.2	0.3	2.5	-6.1	nt	nt
CCCC1=[N+](CC(C)=O)CCn2c(C)ccc21	1.6	10.3	-3.3	-3.0	4.0	-14.8	nt	nt
CC(Oc1ccccc1)C(=O)Nc1nnc(C2CCCCC2)s1 (stereo not given)	-3.8	1.1	-0.4	1.4	6.5	-13.7	nt	nt
O=C(OCC(=O)N1CCOCC1)c1ccccc1OCc1ccc(Cl)cc1	5.7	3.2	3.6	nt	1.4	-0.2	nt	nt
O=C(O)C1=NOC(CNc2ncc(C(F)(F)F)cc2Cl)C1 (stereo not given)	-4.7	0.6	1.2	3.5	0.1	-7.9	nt	nt
Cc1c(NC(=O)/C(C#N)=C/c2ccc(-c3ccc(Cl)cc3)o2)c(=O)n(-c2ccccc2)n1C	-25.4	-5.8	63.7*	3.1	2.1	2.5	40.2*	19.1
COc1ccccc1N1CCN(C(=O)c2cc(N3C(=O)C4C5CCC(C5)C4C3=O)ccc2Cl)CC1 (stereo not given)	-16.4	-3.2	31.0*	2.0	0.2	0.5	21.0*	10.8
SMILES	IDE cell activ	cardiac RTF act	IDE inh	TPT1 inhibitor	CRFBP-R2 agonist	RTF Ca sens inh	IDE cell inh cf	HEK cytotox
C[C@H](CO)N1C[C@H](C)[C@H](CN(C)Cc2ccc(Oc3ccccc3)cc2)Oc2cc(Br)ccc2S1(=O)=O	nt	nt	nt	nt	0.1	nt	nt	nt
O=C(Nc1ccccc1Cl)N1CCCN(c2nc(-c3ccccc3)ns2)CC1	-14.8	1.2	20.7*	0.4	3.3	-5.0	8.0	31.4*
CC1(C)C(=O)Nc2ccccc2N1C(=O)COc1ccccc1C#N	3.4	-1.3	9.5	nt	2.6	2.1	nt	nt
COc1ccc(C(C)(C)C)cc1NC(=O)COC(=O)C1=NNC(=O)CC1	4.4	-0.3	-3.4	nt	-0.9	-4.2	nt	nt
Cc1ccc(Cl)cc1NC(=O)c1cc(NC(=O)C2CCCCC2C(=O)O)ccc1N1CCOCC1 (stereo not given)	2.6	-1.5	-2.8	-4.3	0.1	0.8	nt	nt
CCCc1cc(=O)oc2c3c(cc(OCC(=O)NCc4ccncc4)c12)OC(C)(C)CC3	-25.3	5.1	22.8*	-4.9	-2.5	0.2	8.3	25.2*
O=c1oc2cc(O)ccc2cc1-c1nc2c(s1)CCc1ccccc1-2	30.7*	897.4*	127.6*	18.9	278.6*	i	25.9*	16.4
Cn1nc(N)c2c(-c3ccc(Cl)cc3)c(C#N)c(N)nc21	-7.2	10.9	16.4*	1.9	2.5	-0.9	4.4	6.9
Cc1cccc(NC(=O)c2sc3nc(-c4ccccc4)cn3c2C)n1	-11.1	3.4	17.5*	18.1	10.5	-9.8	10.8	29.4*
Cc1ccc2c(c1)C1NC(=S)NC(C)(O2)C1C(=O)Nc1ccc(Cl)cc1 (stereo not given)	-12.2	2.3	17.2*	1.6	-2.4	-15.4	9.0	13.1
Cc1cc(N2CCN(C)CC2)nc2ccc(NC(=S)N3CCN(c4cccc(Cl)c4)CC3)cc12	6.1	-3.2	3.0	-3.1	0.7	4.2	nt	nt
COc1ccccc1NC(=O)N1CCN(c2ccc3nnc(-c4ccc(F)cc4)n3n2)CC1	-4.9	-3.2	16.7*	-2.4	-7.5	-0.8	8.3	9.0
Cc1c(Cl)cccc1NC(=O)N1CCCN(c2nc(-c3ccccc3)ns2)CC1	-11.6	7.0	17.2*	1.4	-2.8	-10.9	1.8	50.7*
CSc1ccc(C2C(C#N)=C(N)Oc3c2ccc(=O)c2c(C)oc(C)c32)cc1 (stereo not given)	-31.1	11.9	29.8*	39.8*	6.8	-18.5	109.4*	25.2*
COc1ccc(-c2nnc(Nc3nc4c(OC)cccc4s3)o2)cc1	-14.7	-9.7	24.4*	-8.7	-2.3	8.5	18.8*	8.0
COc1ccccc1N1CCN(c2ccnc3cc(Cl)ccc23)CC1	-11.2	-0.7	6.8	1.1	0.0	-1.4	nt	nt
CN1CCc2c(sc3c2C(=O)NC(/C=C\c2ccccc2)N3)C1 (stereo not given)	nt	nt	10.9	22.3	16.5	nt	nt	nt
